In PubChem BioAssay AID2315 (National Center for Advancing Translational Sciences (NCATS), 2010):
Out of some 290,000 compounds screened, about 27,000 (9.3%) were called active. The full list was thinned out, with actives kept by preference. Values without a mark were called inactive. No stated cut-off is given here; in the data, active means inhibition mostly above about 28% (no sharp cut-off); inactive means mostly below about 43%.

Assay: A qHTS for Small Molecule Inhibitors of Shiga Toxin; further: 0% is about no effect
Conditions: Vero cells, Shiga toxin protein synthesis inhibition reporter; at 38.7 µM, hits give high values

Compound	inhibition
CCc1c(C)nc2cc(C)[nH]n2c1=O	0.52%
Cc1cccc(NC(=S)Nc2ccc3cn[nH]c3c2)c1	-14.2%
COc1ccccc1CNC(=O)C1CCN(S(=O)(=O)c2ccc3c(c2)CC(C)N3C(=O)C2CC2)CC1 (centres undefined)	-10.2%
CCCCCCC(O)(CCN1CCCCC1)c1ccccc1 (centres undefined)	-7.11%
COc1ccc(C(=O)N[C@H](C(=O)NCc2ccccc2)C(C)C)cc1	2.84%
COc1ccc(NS(=O)(=O)c2ccc3oc(SCC(N)=O)nc3c2)cc1	-13.2%
COc1ccc2oc(C(=O)NCC(Cc3ccccc3)N(C)C)c(C)c2c1 (centres undefined)	19.2%
COc1ccc(/C=C/C(=O)Nc2ccc(C)cc2)cc1S(=O)(=O)N1CCOCC1	20.7%
COc1ccc(-c2cc(C(=O)NCCCn3ccnc3)no2)cc1	46.8%
C=CCSc1nnc(N2C(=O)C(O)=C(C(=O)c3ccco3)C2c2ccc(F)cc2)s1 (centres undefined)	19.6%
COc1ccc(COC(=O)N/N=C(\C)CC(=O)Nc2ccc(Cl)cc2)cc1	-3.95%
CC1CCN(C(=S)NC(=O)c2ccccc2Br)CC1	14.3%
Cc1c(C(=O)N2CC(C)OC(C)C2)sc2nc(-c3ccccc3)cn12 (centres undefined)	64.7% (active)
COC(=O)Cn1cnc2scc(-c3ccc(C)c(C)c3)c2c1=O	-16.4%
Cc1cccc(C)c1NC(=O)CN1C(=O)C(C)Oc2ccccc21 (centres undefined)	-3.24%
CCc1ccc(C(=O)NN=C2CCCCCC2)s1	50.4% (active)
CCOc1ccccc1N1CCN(C(=O)c2ccc3[nH]c(C)c(C)c3c2)CC1	-2.3%
Cc1cccc(NS(=O)(=O)c2ccc(C(=O)NCC(C)(C)N3CCOCC3)cc2)c1C	-13%
N#Cc1c(-c2ccccc2)cc(-c2ccccc2)nc1SCC(=O)O	-7.81%
COc1ccccc1CSc1nc2ccccc2[nH]1	71.9% (active)
S=C(NCCc1ccccc1)N1CCCCC1	66.4% (active)
Cc1cs/c(=N\N=C\c2ccc(O)cc2)n1Cc1ccco1	0% (active)

Compound	inhibition
O=C(NCc1ccc2c(c1)OCO2)C(=O)NCC1OCCN1S(=O)(=O)c1ccc(F)cc1 (centres undefined)	-4.86%
C[C@H](C(=O)CC(=O)OC(C)(C)C)[C@H](O)c1ccc(C(F)(F)F)cc1	1.74%
COc1ccc(CCN2CC(C(=O)NCCN3CCNC3=O)CCC2=O)cc1 (centres undefined)	1.29%
COC(=O)[C@H](Cc1ccccc1)NC(=O)[C@@H]1C[C@H]1[C@@H](NC(=O)OCc1ccccc1)c1ccccc1	-13%
CSc1nsc(SCC(=O)Nc2cc(C(=O)O)ccc2C)n1	-7.57%
C=Cc1ccc(C(=O)N2CCCC(CCC(=O)N3CCN(c4ccccn4)CC3)C2)cc1 (centres undefined)	4.52%
Cc1ccc2nc(N(CCN(C)C)C(=O)C3=COCCO3)sc2c1	6.59%
Cn1cc(S(=O)(=O)Nc2ccc(Cl)cc2Cl)c(=O)n(C)c1=O	-4.85%
Oc1ccccc1N1CCN(C(=S)NCc2ccccc2)CC1	76.8% (active)
CC(=O)C1=C(C)NC(=O)NC1c1ccc2c(c1)OCO2 (centres undefined)	2.18%
Cc1ccc(-c2noc(CNC(=O)c3ccoc3C)n2)cc1	-9.24%
CCOc1c(Cl)cc(/C=N/O)cc1OC	59.8%
Cc1cc(NC(=O)CCC(=O)N(Cc2ccccc2)C(C(=O)NC2CCCC2)c2ccc(C)o2)no1 (centres undefined)	11.3%
CCC(O)C1CCN(Cc2cn(-c3ccc(OC)cc3)nc2-c2cccc(F)c2)CC1 (centres undefined)	50.9%
CCOC(=O)c1c(C)[nH]c(C)c1S(=O)(=O)NCCCc1ccco1	-3.37%
COc1ccccc1-c1nnc(SCC(=O)Nc2cc(C)on2)o1	18.4%
O=[N+]([O-])c1ccccc1N/N=C1\CCc2ccccc21	50.9% (active)
CCc1cc2c(NC(Cc3ccccc3)C(=O)O)ncnc2s1 (centres undefined)	-7.1%
CC(=O)c1sc(N/N=C/c2ccc(C(C)C)cc2)nc1C	69.3% (active)
Cc1ccnc(N2C(=O)c3ccc([N+](=O)[O-])cc3C2=O)c1	2.61%
CCOc1ccc(NC(=O)CC(Cc2ccc(Cl)cc2)C(=O)O)cc1 (centres undefined)	-2.62%
O=C(NCCc1c[nH]c2ccccc12)C(=O)NCC1CCCO1 (centres undefined)	-8.17%

Compound	inhibition
Cc1cc(N2CCCC2)n2nc(C)c(-c3ccccc3)c2n1	24.9%
COc1ccnc2c1c(=O)n(Cc1cccc(F)c1)c(=O)n2C	-2.76%
COc1ccc(S(=O)(=O)N2CCOCC2)cc1C(=O)NC1CCCCC1	-17%
O=C(CN1C(=O)/C(=C\c2ccccc2F)SC1=S)Nc1nc2ccccc2s1	51.7% (active)
CCCCc1ccc(NC(=S)NCCCN2CCOCC2)cc1	-8.23%
CCOC(=O)CSc1nc(N2CCOCC2)c2c(c1C#N)CC(C(C)C)OC2 (centres undefined)	-7.43%
Cc1ccc(C(=O)Nc2nnc(C3=COCCO3)o2)cc1C	12.4%
COc1ccc2c(c1OC)C(=O)OC2c1c(O)nc(SC)n(-c2ccccc2)c1=O (centres undefined)	-8.28%
COc1ccc(NC(=O)CCCC2CCCCC2)c(OC)c1	72.3% (active)
Cc1cccc(NC(=O)NC(=S)NC(=O)c2ccccc2)c1	80.2% (active)
Cc1cccc(C(=O)Nc2ccc(C(=O)N/N=C/c3cccc(C)n3)cc2)c1	3.17%
CC(C)c1ccc(S(=O)(=O)N2CCC3(CC2)OCCO3)cc1	-8.25%
Cc1ccc(C(=O)NCCN2CCOCC2)cc1C	19%
CCc1ccc(NC(=O)CN2CCC(C(=O)c3ccc(OC)cc3)CC2)cc1	-10.2%
N/C(=N\OC(=O)c1ccc([N+](=O)[O-])cc1)c1ccccn1	71% (active)
CN1CCN(C(=O)/C(=C\c2ccc3c(c2)OCO3)NC(=O)c2cccs2)CC1	-3.92%
O=C(Nc1ccc2c(c1)OCCO2)c1ccoc1	65.2% (active)
CC1CC(C)CN(CCCNC(=O)c2csc3c2CCCCC3)C1 (centres undefined)	-1.88%
COc1ccc(-n2c(O)c(C(C)=Nc3ccc4c(c3)CCC4)c(=O)[nH]c2=O)cc1	-5.66%
Cc1ccc(CN2CCCOCCS2(=O)=O)cc1	-6.69%
